In PubChem BioAssay (NCI):
About 83,000 compounds went through this panel and 20% of them were active in at least one assay; those are over-represented in the sample as a whole.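 Results are percent growth after 48 hours of single-concentration exposure. 100 means growth as in untreated cells, lower positive values show inhibition; negative values down to -100 show cell death.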 Values without a mark were called inactive. Calls of active or inactive are those of the source. How the source made its calls: active means growth percent below 10; inactive means the rest.

What was measured:
Assay in all cases: NCI-60 one-dose screen, 48 h (100 = growth as untreated, 0 = no growth, -100 = all killed)
DU-145 prostate = settings: 10 µM
K-562 leukemia = settings: 10 µM
MALME-3M melanoma = settings: 10 µM
MDA-MB-231 breast = settings: 10 µM
RXF 393 renal = settings: 10 µM
SF-268 CNS = settings: 10 µM
SF-295 CNS = settings: 10 µM
SF-539 CNS = settings: 10 µM
UACC-257 melanoma = settings: 10 µM
M14 melanoma = settings: 10 µM
HCT-15 colon = settings: 10 µM
HT29 colon = settings: 10 µM
SNB-75 CNS = settings: 10 µM
SNB-19 CNS = settings: 10 µM
U251 CNS = settings: 10 µM
PC-3 prostate = settings: 10 µM
SK-MEL-5 melanoma = settings: 10 µM
UACC-62 melanoma = settings: 10 µM unless noted
LOX IMVI melanoma = settings: 10 µM
SK-MEL-28 melanoma = settings: 10 µM

Row | SMILES | growth (DU-145 prostate) | growth (K-562 leukemia) | growth (MALME-3M melanoma) [%] | growth (MDA-MB-231 breast) [%] | growth (RXF 393 renal) [%] | growth (SF-268 CNS) [%] | growth (SF-295 CNS) | growth (SF-539 CNS) | growth (UACC-257 melanoma) [%] | growth (M14 melanoma) [%] | growth (HCT-15 colon) | growth (HT29 colon) | growth (SNB-75 CNS) [%] | growth (SNB-19 CNS) [%] | growth (U251 CNS) [%] | growth (PC-3 prostate) [%] | growth (SK-MEL-5 melanoma) | growth (UACC-62 melanoma) [%] | growth (LOX IMVI melanoma) | growth (SK-MEL-28 melanoma) [%]
1 | CCC(=O)Oc1ccc(OC)cc1 | 98.3% | 107% | 89.1 | 103 | 116 | 102 | 118% | 101% | 108 | 104 | 105% | 105% | 90.7 | 104 | 98.3 | 110 | 107% | 99.8 | 105% | 112
2 | C[N+](C)(C)C(=O)c1ccccc1 | 114% | 117% | 117 | 97.5 | 114 | 98.2 | 114% | 98.9% | 109 | 95.2 | 101% | 104% | 94.8 | 102 | 107 | 102 | 105% | 94 | 99.9% | 116
3 | COc1cc(C2c3cc4c(cc3C3OC(=O)C2C3CO)OCO4)cc(OC)c1OC (configuration not stated) | -41.5% (active) | 8.48% (active) | 50.3 | 30.3 | 57.9 | 30.3 | 3.2% (active) | -7.04% (active) | 57 | 12.1 | 3.35% (active) | -9.63% (active) | 53.4 | 46.6 | 19.7 | 19.2 | -0.321% (active) | 29.7 | 7.4% (active) | 49.4
4 | COC(=O)c1cccnc1 | 107% | 113% | 112 | 100 | 105 | 95.4 | 110% | 91.1% | 90.4 | 93.9 | 103% | 101% | 88.2 | 95.3 | 99.4 | 95.2 | 96.4% | 90.8 | 95.6% | 103
5 | S=c1nn[nH]c2ccccc12 | 120% | 99% | 148 | 93.4 | 114 | 110 | 113% | 105% | 108 | 102 | 103% | 112% | 96.4 | 95.9 | 103 | 98.1 | 97.9% | 99.2 | – | 126
6 | COCCOC(=O)c1ccc(C(C)C)cc1 | 103% | 106% | 92.7 | 102 | 124 | 99.1 | 104% | 99% | 81 | 93.2 | 99.5% | 91.9% | 86.9 | 106 | 98.8 | 82.9 | 103% | 99.4 | – | 110
7 | CC(=O)/C(Cc1ccccc1)=N/O | 115% | 85.5% | 104 | 100 | 109 | 104 | 105% | 91.9% | 89.5 | 94.8 | 99.7% | 92.9% | 89.2 | 98.9 | 94.9 | 84.9 | 106% | 98.1 | – | 110
8 | N#CCCN(CCCN1CCOCC1)CN1C(=O)c2ccccc2C1=O | 109% | 91.6% | 87.6 | 113 | 98 | 115 | 98.6% | 110% | 107 | 125 | 104% | 107% | 87.7 | 110 | 100 | 105 | 96.8% | 107 | 101% | 101
9 | COc1ccc(C)cc1OC | 99.6% | 92.9% | 97 | 107 | 117 | 98.4 | 95.7% | 109% | 93.9 | 115 | 104% | 108% | 104 | 107 | 97.2 | 105 | 99.7% | 99.5 | 96.1% | 115
